# IL1B secr inh: qHTS for Inhibitors of Inflammasome Signaling: IL-1-beta AlphaLISA Primary Screen. AID 743279, 2014. THP-1 LPS/ATP IL-1B secretion, AlphaLISA, 16 h; active compounds read low. activity change, % at 57.5 µM. 360,000 tested, 4.7% active; in the data active = activity change below about -50%; inconclusive = mostly about -30% to -49%; note: % is set by controls: 0 for no effect and ±100 for the full control effect
#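 Secreted IL-1B measured by AlphaLISA bead assay after 16 h compound exposure of THP-1 cells; compounds (final up to 57.5 uM) added 1 h before LPS (250 ng/mL) and ATP (1.25 mM) stimulation; lower signal means less secretion.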
# TDP1 inh: qHTS Assay for Inhibitors of Tyrosyl-DNA Phosphodiesterase (TDP1). Tyrosyl-DNA phosphodiesterase 1 (Homo sapiens), Q9NUW8. 350,000 tested, 0.28% active. Potency, µM (top dose mostly 130 µM), without a hit: top-dose activity change, negative = inhibition, actives largely listed as inhibitors. recombinant TDP1, AlphaScreen DNA substrate cleavage; note: potency is the fitted concentration of half-maximal effect; % is set by controls: 0 for no effect and ±100 for the full control effect; nearly all actives have a fitted effect of over 40% in size
# Target sequence (Q9NUW8 whole entry, looked up): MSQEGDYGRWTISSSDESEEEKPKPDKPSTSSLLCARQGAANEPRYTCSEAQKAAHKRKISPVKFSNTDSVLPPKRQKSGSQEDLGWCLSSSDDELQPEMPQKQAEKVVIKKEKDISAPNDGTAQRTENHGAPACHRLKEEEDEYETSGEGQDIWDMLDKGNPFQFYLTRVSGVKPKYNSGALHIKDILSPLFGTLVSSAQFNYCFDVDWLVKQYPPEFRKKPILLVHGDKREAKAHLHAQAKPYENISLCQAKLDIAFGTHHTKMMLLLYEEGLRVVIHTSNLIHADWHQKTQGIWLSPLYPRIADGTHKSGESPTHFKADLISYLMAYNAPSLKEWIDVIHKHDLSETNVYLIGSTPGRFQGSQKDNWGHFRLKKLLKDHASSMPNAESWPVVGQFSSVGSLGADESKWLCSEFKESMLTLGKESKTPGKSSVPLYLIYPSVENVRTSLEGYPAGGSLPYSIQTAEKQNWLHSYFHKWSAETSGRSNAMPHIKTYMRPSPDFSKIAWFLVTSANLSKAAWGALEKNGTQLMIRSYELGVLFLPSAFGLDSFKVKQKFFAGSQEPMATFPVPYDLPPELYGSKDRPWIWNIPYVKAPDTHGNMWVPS
#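 Steps: enzyme plus compound, 15 min RT; add biotin/phosphotyrosine-FITC oligonucleotide (15 nM final), react 5 min; add donor/acceptor beads (10 ug/ml final), 10 min; read AlphaScreen. Tdp1 at 1 nM final.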
# HepG2 viability: qHTS for Inhibitors of TGF-b: Cytotox Counterscreen; HepG2 CAGA-GFP viability, ATP luminescence, 18 h; Potency, µM (doses to about 46.1 µM), inactives show at the top dose activity change, negative = cytotoxicity, actives largely listed as cytotoxic; 410,000 tested, 0.76% active; note: potency is the fitted concentration of half-maximal effect
#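 HepG2 CAGA-GFP cells (1000/well, DMEM with 1% FBS) received compound, then TGF-beta at 500 pg/mL final, and were incubated 18 hours at 37 degrees C. Viability was read by CellTiter-Glo luminescence. Media-only wells were set as complete cell-killing and DMSO as no toxicity.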
# TGFb SMAD3 inh: qHTS for Inhibitors of TGF-b; HepG2 CAGA-GFP TGF-b/SMAD3 reporter, GFP fluorescence, 18 h; TGF-beta stimulated, 500 pg/mL final; Potency, µM (highest dose often 46.1 µM), without a hit: top-dose activity, negative = inhibition, actives largely listed as inhibitors; 410,000 tested, 1.2% active; AID 588855, 2011; note: potency is the fitted concentration of half-maximal effect; % is set by controls: 0 for no effect and ±100 for the full control effect; nearly all actives have a fitted effect of over 65% in size
#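 TGF-beta reporter screen: HEPG2 CAGA-GFP, 1% FBS, 500 pg/mL TGF-beta final, 18 h; per-cell GFP summed per well; curves fitted and categorized by class.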
# DT40 TDP1 CPT: qHTS for Inhibitors of human tyrosyl-DNA phosphodiesterase 1 (TDP1): qHTS in cells in presence of CPT; chicken DT40 Tdp1-/-;hTDP1 cells + 20 nM CPT, ATP luminescence, 48 h; Potency, µM (series often up to 46.2 µM), for the others: at the top dose activity change, negative = growth inhibition, most hits filed as inhibitors; 420,000 tested, 12% active; note: potency is the fitted concentration of half-maximal effect; % is set by controls: 0 for no effect and ±100 for the full control effect; nearly all actives have a fitted effect of over 55% in size
#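 Cell growth measured by CellTiter-Glo luminescence after a minimum 48 h, 37 C compound exposure with 20 nM CPT in Tdp1-knockout DT40 cells stably expressing hTDP1, seeded 400/well; qHTS titration format.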
# DT40 TDP1 no CPT: qHTS for Inhibitors of human tyrosyl-DNA phosphodiesterase 1 (TDP1): qHTS in cells in absence of CPT. Potency, µM (highest dose often 46.2 µM), for the others: at the highest dose activity change, negative = growth inhibition, usual class: inhibitors. 420,000 tested, 15% active. DT40 Tdp1-/- hTDP1 cells, no CPT, ATP luminescence, 48 h; note: potency is the fitted concentration of half-maximal effect; % is set by controls: 0 for no effect and ±100 for the full control effect; nearly all actives have a fitted effect of over 55% in size
#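 Growth kinetics read by CellTiter-Glo luminescence after ≥48 hr at 37 °C. Cells: DT40 Tdp1-/- stably carrying human TDP1, 400 per well, compound exposure in the absence of CPT (DMSO vehicle).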
# * = called active by the depositor; ? = inconclusive; . = no result given; ! = not active in a repeat; [ ] = another dose, or the depositor's remark. In the library only some 18% were active in any assay of this set; here they are far more common. Unless noted, calls come from the whole dose curve; as a rule, active = well fitted curve in the direction sought with a large enough effect; inconclusive = small, poorly fitted or top-dose-only effect, or another doubt; inactive = no such curve, though single readings can be large; an effect the other way counts as inactive or inconclusive.
SMILES,IL1B secr inh,TDP1 inh,HepG2 viability,TGFb SMAD3 inh,DT40 TDP1 CPT,DT40 TDP1 no CPT
COc1cccc(Nc2nc(C#N)nc(NC3CCCC3)n2)c1,.,-3%,.,.,.,.
Cc1ccc(N=C(NO)c2nonc2N)c(C)c1,?,4%,-4%,-5%,-14%,-19%
Cc1ccc(C2=CC(c3ccc(Cl)cc3)n3nc(-c4ccc(C)cc4)nc3N2)cc1 (stereo not drawn),.,4%,-46%,-26%,33µM*,?
COc1ccc(N=c2nc(-c3ccccc3)n(-c3ccc(C)cc3)s2)cc1,.,.,-102%,4µM*,4.5µM*,3.2µM*
COc1ccc(N2CCN(CCCn3ccc(NC(=O)OCc4ccccc4)nc3=O)CC2)cc1,-14,.,-9%,1%,23µM*,12µM*
O=C(O)c1ccc(NC(CSCc2ccccc2F)C(=O)O)c([N+](=O)[O-])c1 (stereo not drawn),-12,3%,-2%,7%,-2%,-2%
Cc1c(C(=O)N2CCN(C3CCS(=O)(=O)C3)CC2)oc2c(F)cccc12 (stereo not drawn),0,0%,3%,3%,-5%,3%
COCCn1c(SC(C)C(=O)NCC2CCCO2)nc2scc(-c3ccc(F)cc3)c2c1=O (stereo not drawn),2,0%,24%,-21%,-26%,?
CCC(C)[C@H]1COCCS(=O)(=O)N1Cc1ccc(Cl)cc1Cl (stereo partly drawn),-3,.,-32%,10µM*!,?,?
Cc1nn(-c2ccccc2)c(Cl)c1/C=C/C(=O)c1ccccc1,-95*,4%,11µM*,?,?,?
Cc1nnc(NC(=O)c2nc(S(=O)(=O)Cc3ccccc3C)ncc2Cl)s1,-94*,-5%,-104%,?,15µM*,12µM*
CCCCN(C)c1ncnc2c1cnn2-c1cccc(Cl)c1,.,.,-17%,7%,23µM*,16µM*
Cc1ccc(S(=O)(=O)c2nc(-c3ccccc3F)oc2NCc2ccccc2)cc1,.,.,-9%,-5%,?,21µM*
CCCc1cc(=O)oc2cc(C)cc(OCC(=O)Nc3ccccn3)c12,26,1%,4%,4%,?,-25%
Cc1ccc(-c2csc3ncnc(NCCC(=O)O)c23)cc1C,49,.,-2%,-4%,-8%,-4%
COc1cc2c(C(=O)N3CCN(C)CC3)c(C)oc2cc1Br,14,2%,1%,-19%,0%,-13%
Cc1ccc(NC(=O)c2ncn(CCCN3CCN(c4ncccn4)CC3)n2)cc1C,20,.,-29%,?,?,?
Cc1ccc(NC(=O)C2C(C(=O)O)C3C=CC2C32CC2)cc1 (stereo not drawn),18,5%,-5%,-18%,3%,-16%
c1ccc(CCN2CCN(c3ncnc4c3cnn4-c3ccccc3)CC2)cc1,-10,2%,-13%,?,23µM*,18µM*
COc1ccc(-n2ccn3c(CC(C)(C)CC(=O)O)nnc3c2=O)cc1,.,-1%,5%,-3%,-13%,-6%
CS(=O)(=O)Nc1ccccc1C(=O)OCC(=O)N1CCC(c2ccccc2)=N1,-21,0%,-17%,-17%,?,-1%
Cc1cccc(NC(=O)CSc2nc3sc(C)cc3c(=O)n2C)c1,-2,.,-16%,-9%,?,23µM*
O=[N+]([O-])c1ccc2nc(-[n+]3c(-c4ccccc4)cc(-c4ccccc4)cc3-c3ccccc3)[nH]c2c1,?,11%,-1%,?,23µM*,21µM*
Cc1c(Cl)cccc1-c1ccc(CNc2ccc3[nH]c(=O)[nH]c3c2)o1,.,8%,-20%,0%,3.3µM*,?
COc1ccc(OC)c(CCNC(=O)CCCC(=O)n2ncc3cc(C)ccc32)c1,12,.,0%,5%,-17%,?
SMILES,IL1B secr inh,TDP1 inh,HepG2 viability,TGFb SMAD3 inh,DT40 TDP1 CPT,DT40 TDP1 no CPT
CN(C)C(=S)NCc1ccccc1,5,4%,-1%,-5%,23µM*,10µM*
CC(C)C1(c2ccsc2)NC(=O)NC1=O (stereo not drawn),0,.,-20%,-13%,3%,-2%
O=[N+]([O-])c1ccc(Nc2c3ccccc3nc3ccccc23)cc1,-3,10%,-21%,?,?,?
COc1ccccc1OCCCCN1CCN(c2ccccc2OC)CC1,-6,.,-40%,-18%,?,?
Cc1oc(-c2cccc(Br)c2)nc1CN1CCC(C(=O)NCCc2ccc(Cl)cc2)CC1,.,5%,-41%,9%,16%,?
Cc1c2ccccc2cc(Cc2ccccc2)[n+]1C,18,3%,0%,4%,23µM*,13µM*
Cc1nc2ccc(C(=O)N3CCc4c(cnc(C)c4CNC(=O)/C=C/c4cccs4)C3)cc2nc1C,.,.,.,.,16%[9.04 µM],-17%
O=C(CSc1nc(=O)n(CCCN2CCOCC2)c2c1CCC2)Nc1ccc([N+](=O)[O-])cc1,-18,-2%,5%,5%,-1%,-5%
Cc1ccc(N=Nc2c(N)n[nH]c2N)cc1,-64*,.,-2%,-1%,2%,-6%
Clc1ccccc1-c1nn2c(-c3cc(-c4ccccc4)n[nH]3)nnc2s1,.,-1%,-16%,?,13µM*,11µM*
Cc1ccccc1NC(=O)Cc1nnc(SCC(=O)NC2CCCC2)n1C,-16,.,-14%,0%,2%,9%
CCn1c(CN2CCCCC2)nc2cc(NC(=O)c3ccc([N+](=O)[O-])cc3)ccc21,.,5%,-25%,-12%,9.2µM*,9.2µM*
CN(CCC(=O)c1ccccc1)CCC(=O)c1ccccc1,-10,.,-1%,0%,4.6µM*,2.9µM*

# Screens deposited in PubChem BioAssay by National Center for Advancing Translational Sciences (NCATS).
